Tests used:
Experiment in all cases: DAPPL (digital affinity profiling via proximity ligation, sequencing); 10 mM Tris-HCl pH 7.5, 50 mM NaCl, 1 mM DTT, 4% glycerol, room temperature, 30 min; GST-TFs on glutathione beads, 16-mer random dsDNA library, 0.1% formaldehyde crosslink after washing; high values mean tight binding
FLI1 = molecular target: T1, FLI1 (Homo sapiens, UniProt Q01543 1-452); conditions: protein: recombinant; tags: N-terminal GST; dsDNA, one strand shown
T1 sequence: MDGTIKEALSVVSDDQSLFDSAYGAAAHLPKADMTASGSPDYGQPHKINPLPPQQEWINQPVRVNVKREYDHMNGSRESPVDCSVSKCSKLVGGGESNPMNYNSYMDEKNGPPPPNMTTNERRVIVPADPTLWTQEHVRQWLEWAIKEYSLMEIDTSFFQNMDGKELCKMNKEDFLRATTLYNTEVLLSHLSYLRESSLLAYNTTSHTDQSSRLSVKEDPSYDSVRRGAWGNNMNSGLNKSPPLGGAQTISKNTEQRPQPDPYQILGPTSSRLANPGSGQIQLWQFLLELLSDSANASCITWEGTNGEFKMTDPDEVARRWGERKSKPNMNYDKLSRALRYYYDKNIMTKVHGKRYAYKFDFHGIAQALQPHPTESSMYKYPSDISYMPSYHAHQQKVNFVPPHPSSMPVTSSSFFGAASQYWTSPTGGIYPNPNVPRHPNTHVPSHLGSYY
Method in brief: (§1)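 A tag-only sample was pooled with DNA-barcoded human transcription factors that had been expressed in yeast as GST fusions and captured on glutathione beads. The pools were incubated for 30 min at room temperature with 200 nmole of a random double-stranded 16-mer DNA library in Tris/NaCl/DTT/glycerol buffer, then washed, crosslinked with 0.1% formaldehyde, proximity-ligated (BsaI/T4 ligase, 1 h, 37 °C), PCR-amplified and sequenced on an Illumina NextSeq500. Binding signal is each hexamer's read frequency for a factor divided by its frequency for the tag-only sample.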

ELK1 = molecular target: T2, ELK1 (Homo sapiens, UniProt P19419 1-428); conditions: protein: recombinant; tags: N-terminal GST; dsDNA, one strand shown
T2 sequence: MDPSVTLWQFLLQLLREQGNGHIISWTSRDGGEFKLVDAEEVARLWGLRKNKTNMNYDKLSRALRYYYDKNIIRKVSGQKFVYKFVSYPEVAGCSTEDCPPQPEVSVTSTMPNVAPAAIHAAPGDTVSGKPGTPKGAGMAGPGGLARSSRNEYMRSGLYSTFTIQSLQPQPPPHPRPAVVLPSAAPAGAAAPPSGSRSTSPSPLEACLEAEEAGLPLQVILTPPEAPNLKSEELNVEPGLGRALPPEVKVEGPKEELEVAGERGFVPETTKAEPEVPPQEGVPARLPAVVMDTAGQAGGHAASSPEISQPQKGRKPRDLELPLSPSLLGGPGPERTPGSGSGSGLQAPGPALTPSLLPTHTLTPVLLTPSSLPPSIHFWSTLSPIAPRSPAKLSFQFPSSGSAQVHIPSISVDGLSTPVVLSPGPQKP
Method in brief: as §1

GABPA = molecular target: T3, GABPA (Homo sapiens, UniProt Q06546 1-454); conditions: protein: recombinant; tags: N-terminal GST; dsDNA, one strand shown
T3 sequence: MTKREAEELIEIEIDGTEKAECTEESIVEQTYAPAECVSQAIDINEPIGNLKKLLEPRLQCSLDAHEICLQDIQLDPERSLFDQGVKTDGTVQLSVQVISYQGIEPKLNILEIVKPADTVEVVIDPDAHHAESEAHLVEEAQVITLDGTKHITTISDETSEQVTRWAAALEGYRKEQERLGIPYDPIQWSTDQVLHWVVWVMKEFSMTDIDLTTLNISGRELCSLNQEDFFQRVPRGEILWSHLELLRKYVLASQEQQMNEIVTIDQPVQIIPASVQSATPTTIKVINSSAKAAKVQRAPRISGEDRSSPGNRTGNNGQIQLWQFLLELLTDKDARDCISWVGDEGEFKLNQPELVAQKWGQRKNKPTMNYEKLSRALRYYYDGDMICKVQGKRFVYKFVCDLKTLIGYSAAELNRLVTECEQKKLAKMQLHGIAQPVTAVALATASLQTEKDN
Method in brief: as §1

ELF1 = ELF1 (Homo sapiens, UniProt P32519 1-619); conditions: protein: recombinant; tags: N-terminal GST; dsDNA, one strand shown
Sequence of ELF1 (P32519 whole entry): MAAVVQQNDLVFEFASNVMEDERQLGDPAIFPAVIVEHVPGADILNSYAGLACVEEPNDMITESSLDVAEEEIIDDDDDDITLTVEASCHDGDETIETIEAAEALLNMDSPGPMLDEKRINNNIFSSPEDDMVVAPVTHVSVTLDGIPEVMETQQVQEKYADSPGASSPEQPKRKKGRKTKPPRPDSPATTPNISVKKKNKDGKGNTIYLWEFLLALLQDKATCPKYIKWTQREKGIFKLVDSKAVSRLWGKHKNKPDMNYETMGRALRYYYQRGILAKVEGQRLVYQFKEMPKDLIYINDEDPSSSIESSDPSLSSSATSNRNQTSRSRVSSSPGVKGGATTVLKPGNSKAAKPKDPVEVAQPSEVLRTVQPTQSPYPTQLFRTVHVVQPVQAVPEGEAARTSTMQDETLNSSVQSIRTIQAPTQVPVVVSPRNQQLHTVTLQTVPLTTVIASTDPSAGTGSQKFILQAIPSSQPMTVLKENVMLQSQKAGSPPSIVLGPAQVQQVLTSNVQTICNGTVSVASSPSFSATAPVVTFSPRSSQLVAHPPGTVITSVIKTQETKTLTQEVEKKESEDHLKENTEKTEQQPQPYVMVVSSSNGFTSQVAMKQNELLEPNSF
Method in brief: as §1

SPI1 = SPI1 (Homo sapiens, UniProt P17947 1-270); conditions: protein: recombinant; tags: N-terminal GST; dsDNA, one strand shown
Method in brief: as §1

ETV5 = ETV5 (Homo sapiens, UniProt P41161 1-510); conditions: protein: recombinant; tags: N-terminal GST; dsDNA, one strand shown
Sequence of ETV5 (P41161 whole entry): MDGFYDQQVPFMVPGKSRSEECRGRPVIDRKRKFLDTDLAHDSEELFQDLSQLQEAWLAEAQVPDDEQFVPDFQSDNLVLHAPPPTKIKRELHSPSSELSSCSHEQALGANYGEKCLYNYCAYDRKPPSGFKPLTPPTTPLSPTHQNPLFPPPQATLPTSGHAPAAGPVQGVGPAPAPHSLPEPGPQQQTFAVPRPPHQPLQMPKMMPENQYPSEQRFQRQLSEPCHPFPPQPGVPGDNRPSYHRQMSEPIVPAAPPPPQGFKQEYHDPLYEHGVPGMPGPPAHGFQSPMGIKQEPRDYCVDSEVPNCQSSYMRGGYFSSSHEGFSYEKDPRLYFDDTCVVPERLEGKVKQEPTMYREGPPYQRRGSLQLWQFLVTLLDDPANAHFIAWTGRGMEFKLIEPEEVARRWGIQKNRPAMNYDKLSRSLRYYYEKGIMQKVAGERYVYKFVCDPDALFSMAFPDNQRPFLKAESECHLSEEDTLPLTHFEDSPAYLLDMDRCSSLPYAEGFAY
Method in brief: as §1

HSF1 = HSF1 (Homo sapiens, UniProt Q00613 1-529); conditions: protein: recombinant; tags: N-terminal GST; chain copies: 3; dsDNA, one strand shown
Sequence of HSF1 (Q00613 whole entry): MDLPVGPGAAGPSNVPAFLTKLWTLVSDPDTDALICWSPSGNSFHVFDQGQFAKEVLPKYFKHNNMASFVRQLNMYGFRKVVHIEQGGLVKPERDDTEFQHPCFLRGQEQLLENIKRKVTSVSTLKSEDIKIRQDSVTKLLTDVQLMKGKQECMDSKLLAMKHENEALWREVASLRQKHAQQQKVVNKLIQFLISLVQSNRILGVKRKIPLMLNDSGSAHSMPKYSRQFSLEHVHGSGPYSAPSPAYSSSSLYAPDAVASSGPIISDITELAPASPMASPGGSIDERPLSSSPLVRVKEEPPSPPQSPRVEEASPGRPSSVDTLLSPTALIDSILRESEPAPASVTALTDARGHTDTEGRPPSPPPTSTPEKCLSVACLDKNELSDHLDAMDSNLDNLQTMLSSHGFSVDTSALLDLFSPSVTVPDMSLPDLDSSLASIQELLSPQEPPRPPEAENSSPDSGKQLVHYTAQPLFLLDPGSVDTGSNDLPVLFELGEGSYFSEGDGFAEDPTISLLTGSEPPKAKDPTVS
Method in brief: as §1

SPIC = molecular target: T4, SPIC (Homo sapiens, UniProt Q8N5J4 1-248); conditions: protein: recombinant; tags: N-terminal GST; dsDNA, one strand shown
T4 sequence: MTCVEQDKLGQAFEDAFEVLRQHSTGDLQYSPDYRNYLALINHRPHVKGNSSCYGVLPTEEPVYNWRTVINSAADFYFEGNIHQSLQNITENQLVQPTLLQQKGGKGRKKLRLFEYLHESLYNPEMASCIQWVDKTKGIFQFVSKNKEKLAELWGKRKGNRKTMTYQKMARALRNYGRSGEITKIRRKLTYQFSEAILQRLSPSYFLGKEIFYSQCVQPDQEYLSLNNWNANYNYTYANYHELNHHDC
Method in brief: as §1

ELK4 = molecular target: T5, ELK4 (Homo sapiens, UniProt P28324-2 1-405); conditions: protein: recombinant; tags: N-terminal GST; dsDNA, one strand shown
T5 sequence: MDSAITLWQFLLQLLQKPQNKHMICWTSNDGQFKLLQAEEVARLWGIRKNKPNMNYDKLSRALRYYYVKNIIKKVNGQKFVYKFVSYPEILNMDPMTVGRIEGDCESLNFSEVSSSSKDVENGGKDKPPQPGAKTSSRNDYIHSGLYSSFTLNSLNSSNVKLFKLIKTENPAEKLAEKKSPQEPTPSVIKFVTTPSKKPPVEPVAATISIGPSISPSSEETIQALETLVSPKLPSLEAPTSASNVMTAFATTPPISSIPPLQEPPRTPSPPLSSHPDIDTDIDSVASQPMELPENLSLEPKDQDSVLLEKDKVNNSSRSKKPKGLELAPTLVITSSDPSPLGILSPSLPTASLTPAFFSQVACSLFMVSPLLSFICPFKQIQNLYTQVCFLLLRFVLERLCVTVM
Method in brief: as §1

CRX = CRX (Homo sapiens, UniProt O43186 1-299); conditions: protein: recombinant; tags: N-terminal GST; dsDNA, one strand shown
Sequence of CRX (O43186 whole entry): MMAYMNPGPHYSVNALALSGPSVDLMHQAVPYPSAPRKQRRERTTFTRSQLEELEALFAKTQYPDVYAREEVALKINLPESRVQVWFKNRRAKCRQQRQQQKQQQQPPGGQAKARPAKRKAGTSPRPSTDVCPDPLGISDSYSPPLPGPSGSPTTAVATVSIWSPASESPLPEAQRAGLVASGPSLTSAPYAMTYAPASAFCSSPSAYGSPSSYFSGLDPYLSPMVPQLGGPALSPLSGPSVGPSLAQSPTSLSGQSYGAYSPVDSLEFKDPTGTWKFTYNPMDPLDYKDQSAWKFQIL
Method in brief: as §1

ETV1 = ETV1 (Homo sapiens, UniProt P50549 1-477); conditions: protein: recombinant; tags: N-terminal GST; dsDNA, one strand shown
Sequence of ETV1 (P50549 whole entry): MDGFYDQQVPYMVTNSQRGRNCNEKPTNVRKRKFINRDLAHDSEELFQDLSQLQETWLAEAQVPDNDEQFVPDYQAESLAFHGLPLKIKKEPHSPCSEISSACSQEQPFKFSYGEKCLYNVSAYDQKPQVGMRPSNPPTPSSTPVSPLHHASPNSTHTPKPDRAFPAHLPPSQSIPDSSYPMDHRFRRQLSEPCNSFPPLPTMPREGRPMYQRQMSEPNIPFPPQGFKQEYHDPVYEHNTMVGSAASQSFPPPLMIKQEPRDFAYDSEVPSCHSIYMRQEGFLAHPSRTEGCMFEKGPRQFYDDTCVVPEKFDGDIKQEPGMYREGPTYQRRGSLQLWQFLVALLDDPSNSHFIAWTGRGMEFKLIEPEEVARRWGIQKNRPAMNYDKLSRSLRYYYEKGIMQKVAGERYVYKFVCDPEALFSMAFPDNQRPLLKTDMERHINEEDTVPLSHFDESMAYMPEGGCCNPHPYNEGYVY
Method in brief: as §1

ERG = molecular target: T6, ERG (Homo sapiens, UniProt P11308 1-479); conditions: protein: recombinant; tags: N-terminal GST; dsDNA, one strand shown
T6 sequence: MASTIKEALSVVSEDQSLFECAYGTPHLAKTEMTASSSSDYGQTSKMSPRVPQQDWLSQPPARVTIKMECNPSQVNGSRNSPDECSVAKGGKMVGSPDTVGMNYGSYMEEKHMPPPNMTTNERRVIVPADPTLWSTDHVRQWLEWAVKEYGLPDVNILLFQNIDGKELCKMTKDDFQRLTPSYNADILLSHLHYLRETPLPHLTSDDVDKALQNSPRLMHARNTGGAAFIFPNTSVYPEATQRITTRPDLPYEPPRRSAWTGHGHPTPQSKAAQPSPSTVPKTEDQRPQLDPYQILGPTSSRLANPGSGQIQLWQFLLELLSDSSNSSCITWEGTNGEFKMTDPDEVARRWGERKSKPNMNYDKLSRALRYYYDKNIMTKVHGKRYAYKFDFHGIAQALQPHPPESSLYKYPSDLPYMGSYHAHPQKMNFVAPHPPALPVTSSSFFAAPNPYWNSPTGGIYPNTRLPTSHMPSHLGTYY
Method in brief: as §1

EHF = molecular target: T7, EHF (Homo sapiens, UniProt Q9NZC4 1-300); conditions: protein: recombinant; tags: N-terminal GST; dsDNA, one strand shown
T7 sequence: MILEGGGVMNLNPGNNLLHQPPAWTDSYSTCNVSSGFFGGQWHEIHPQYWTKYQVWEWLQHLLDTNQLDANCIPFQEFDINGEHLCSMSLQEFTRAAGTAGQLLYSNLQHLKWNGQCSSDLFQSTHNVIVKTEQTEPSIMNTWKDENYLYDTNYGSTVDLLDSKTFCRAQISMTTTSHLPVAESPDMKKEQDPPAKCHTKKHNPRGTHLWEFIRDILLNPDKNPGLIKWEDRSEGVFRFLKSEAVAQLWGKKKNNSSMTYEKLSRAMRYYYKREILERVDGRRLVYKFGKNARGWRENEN
Method in brief: as §1

SPIB = SPIB (Homo sapiens, UniProt Q01892 1-262); conditions: protein: recombinant; tags: N-terminal GST; dsDNA, one strand shown
Sequence of SPIB (Q01892 whole entry): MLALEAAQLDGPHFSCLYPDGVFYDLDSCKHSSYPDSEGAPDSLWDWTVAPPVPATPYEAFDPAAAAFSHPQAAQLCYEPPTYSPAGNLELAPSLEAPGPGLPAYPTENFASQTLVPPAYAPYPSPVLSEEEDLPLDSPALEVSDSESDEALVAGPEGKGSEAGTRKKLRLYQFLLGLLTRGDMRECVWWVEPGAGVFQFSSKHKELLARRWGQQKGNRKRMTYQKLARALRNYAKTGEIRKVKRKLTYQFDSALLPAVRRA
Method in brief: as §1

ELK3 = molecular target: T8, ELK3 (Homo sapiens, UniProt P41970 1-407); conditions: protein: recombinant; tags: N-terminal GST; dsDNA, one strand shown
T8 sequence: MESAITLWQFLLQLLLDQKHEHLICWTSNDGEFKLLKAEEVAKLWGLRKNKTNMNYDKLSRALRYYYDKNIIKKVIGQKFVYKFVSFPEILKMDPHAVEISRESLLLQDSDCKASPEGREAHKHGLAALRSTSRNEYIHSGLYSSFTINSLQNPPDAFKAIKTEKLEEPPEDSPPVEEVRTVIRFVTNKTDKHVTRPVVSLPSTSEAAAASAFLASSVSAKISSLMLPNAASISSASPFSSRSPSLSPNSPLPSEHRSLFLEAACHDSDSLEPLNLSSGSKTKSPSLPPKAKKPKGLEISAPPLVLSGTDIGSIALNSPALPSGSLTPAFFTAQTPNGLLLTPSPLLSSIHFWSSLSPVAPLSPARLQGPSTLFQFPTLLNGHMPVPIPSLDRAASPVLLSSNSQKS
Method in brief: as §1

FEV = molecular target: T9, FEV (Homo sapiens, UniProt Q99581 1-238); conditions: protein: recombinant; tags: N-terminal GST; dsDNA, one strand shown
T9 sequence: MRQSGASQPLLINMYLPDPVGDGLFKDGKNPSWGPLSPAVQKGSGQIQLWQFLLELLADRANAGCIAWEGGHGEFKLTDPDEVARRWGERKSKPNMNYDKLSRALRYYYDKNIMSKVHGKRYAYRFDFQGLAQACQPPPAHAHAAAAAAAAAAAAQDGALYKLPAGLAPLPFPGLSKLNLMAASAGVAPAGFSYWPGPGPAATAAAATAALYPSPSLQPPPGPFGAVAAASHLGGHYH
Method in brief: as §1

ELF4 = ELF4 (Homo sapiens, UniProt Q99607 1-663); conditions: protein: recombinant; tags: N-terminal GST; dsDNA, one strand shown
Sequence of ELF4 (Q99607 whole entry): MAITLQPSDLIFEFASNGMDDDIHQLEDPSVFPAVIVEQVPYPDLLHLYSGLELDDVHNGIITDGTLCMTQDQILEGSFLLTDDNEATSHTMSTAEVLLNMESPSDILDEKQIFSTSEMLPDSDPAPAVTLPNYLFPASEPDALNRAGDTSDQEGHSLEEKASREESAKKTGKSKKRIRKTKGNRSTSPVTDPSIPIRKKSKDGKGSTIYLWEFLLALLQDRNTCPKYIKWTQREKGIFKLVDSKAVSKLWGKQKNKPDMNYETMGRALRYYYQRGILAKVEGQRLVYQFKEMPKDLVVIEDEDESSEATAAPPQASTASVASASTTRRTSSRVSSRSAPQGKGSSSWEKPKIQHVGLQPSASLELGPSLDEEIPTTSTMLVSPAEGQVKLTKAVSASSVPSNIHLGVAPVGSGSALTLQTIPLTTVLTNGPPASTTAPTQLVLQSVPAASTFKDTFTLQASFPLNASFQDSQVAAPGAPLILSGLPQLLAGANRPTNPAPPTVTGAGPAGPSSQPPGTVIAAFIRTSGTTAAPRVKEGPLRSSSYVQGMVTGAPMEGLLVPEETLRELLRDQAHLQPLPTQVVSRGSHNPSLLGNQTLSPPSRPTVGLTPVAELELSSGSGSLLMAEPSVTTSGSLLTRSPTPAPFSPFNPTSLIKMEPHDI
Method in brief: as §1

ETV2 = molecular target: T10, ETV2 (Homo sapiens, UniProt O00321 1-342); conditions: protein: recombinant; tags: N-terminal GST; dsDNA, one strand shown
T10 sequence: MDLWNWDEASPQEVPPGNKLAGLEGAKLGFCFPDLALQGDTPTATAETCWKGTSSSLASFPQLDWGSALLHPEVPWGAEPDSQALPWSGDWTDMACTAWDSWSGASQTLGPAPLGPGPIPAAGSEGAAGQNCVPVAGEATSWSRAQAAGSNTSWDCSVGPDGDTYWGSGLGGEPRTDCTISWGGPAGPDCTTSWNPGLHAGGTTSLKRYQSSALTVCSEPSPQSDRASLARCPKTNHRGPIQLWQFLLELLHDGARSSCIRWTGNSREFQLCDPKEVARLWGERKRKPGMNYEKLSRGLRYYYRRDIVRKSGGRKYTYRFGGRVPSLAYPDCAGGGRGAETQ
Method in brief: as §1

Sequence	binding signal (FLI1)	binding signal (ELK1)	binding signal (GABPA)	binding signal (ELF1)	binding signal (SPI1)	binding signal (ETV5)	binding signal (HSF1)	binding signal (SPIC)	binding signal (ELK4)	binding signal (CRX)	binding signal (ETV1)	binding signal (ERG)	binding signal (EHF)	binding signal (SPIB)	binding signal (ELK3)	binding signal (FEV)	binding signal (ELF4)	binding signal (ETV2)
TCATAA	1.03 fold enrichment (6-mer frequency, TF over GST control)	1.05 fold enrichment (6-mer frequency, TF over GST control)	1.03 fold enrichment (6-mer frequency, TF over GST control)	1.02 fold enrichment (6-mer frequency, TF over GST control)	1.06 fold enrichment (6-mer frequency, TF over GST control)	1.06 fold enrichment (6-mer frequency, TF over GST control)	1.14 fold enrichment (6-mer frequency, TF over GST control)	1.12 fold enrichment (6-mer frequency, TF over GST control)	1.09 fold enrichment (6-mer frequency, TF over GST control)	1.38 fold enrichment (6-mer frequency, TF over GST control)	1.07 fold enrichment (6-mer frequency, TF over GST control)							
GTACTA	1.16 fold enrichment (6-mer frequency, TF over GST control)	1.06 fold enrichment (6-mer frequency, TF over GST control)	1.12 fold enrichment (6-mer frequency, TF over GST control)	1.19 fold enrichment (6-mer frequency, TF over GST control)	1.02 fold enrichment (6-mer frequency, TF over GST control)	1.14 fold enrichment (6-mer frequency, TF over GST control)	1.15 fold enrichment (6-mer frequency, TF over GST control)	1.11 fold enrichment (6-mer frequency, TF over GST control)		1.12 fold enrichment (6-mer frequency, TF over GST control)	1.13 fold enrichment (6-mer frequency, TF over GST control)	1.07 fold enrichment (6-mer frequency, TF over GST control)	1.14 fold enrichment (6-mer frequency, TF over GST control)	1.1 fold enrichment (6-mer frequency, TF over GST control)	1.02 fold enrichment (6-mer frequency, TF over GST control)	1.12 fold enrichment (6-mer frequency, TF over GST control)	1.08 fold enrichment (6-mer frequency, TF over GST control)	1.21 fold enrichment (6-mer frequency, TF over GST control)

Reference: publication PMC7862700, “An all-to-all approach to the identification of sequence-specific readers for epigenetic DNA modifications on cytosine”
